Consider nine molecules from PubChem BioAssay (Tox21).

Test [1] in a line: qHTS assay to test for compound auto fluorescence at 535 nm (green) in HEK293 cells (AID 720680). Note: % is set by controls: 0 for no effect and ±100 for the full control effect. A general note: In qHTS, concentration-response curves come from the screen itself.
Test [2] in a line: qHTS assay to test for compound auto fluorescence at 460 nm (blue) in HEK293 cell free culture (AID 720681). Note: % is set by controls: 0 for no effect and ±100 for the full control effect. In a few lines:
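Test compounds were pinned into cell-free culture medium (DMEM with 10% FBS) and fluorescence was read directly at Ex/Em 405/460 nm. Signals were expressed as fluorescence equivalents of triamterene, with DMSO vehicle as control.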

Test [3] can be described thus: qHTS assay to test for compound auto fluorescence at 535 nm (green) in HEK293 cell free culture (AID 720682). Note: % is set by controls: 0 for no effect and ±100 for the full control effect. In a few lines: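 Fluorescein serves as the green reference fluorophore; each compound's intrinsic emission at 535 nm (excitation 485 nm) is reported as an equivalent amount of that dye, measured in serum-containing DMEM without cells.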
The nature of test [4]: qHTS assay to test for compound auto fluorescence at 590 nm (red) in HEK293 cell free culture (AID 720683). Note: % is set by controls: 0 for no effect and ±100 for the full control effect. In a few lines: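 Tox21 10K library compounds were pinned into cell-free DMEM with 10% FBS and fluorescence was read at excitation 540 nm. Activity is expressed as Rose Bengal sodium equivalency.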
Test [5] can be described thus: qHTS assay to test for compound auto fluorescence at 590 nm (red) in HepG2 cell free culture (AID 720684). Note: % is set by controls: 0 for no effect and ±100 for the full control effect. In a few lines: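 Ex 540 / Em 590 nm read of compound in cell-free MEM (10% FBS). Rose Bengal sodium reference.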
Test [6] in a line: qHTS assay to test for compound auto fluorescence at 460 nm (blue) in HepG2 cell free culture (AID 720685). Note: % is set by controls: 0 for no effect and ±100 for the full control effect. In a few lines: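 Cell-free plates of MEM plus 10% FBS received 23 nL compound or DMSO vehicle; blue-channel (405/460 nm) intensity scored against triamterene as reference fluorophore.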
Test [7] can be described thus: qHTS assay to test for compound auto fluorescence at 535 nm (green) in HepG2 cell free culture (AID 720686). Note: % is set by controls: 0 for no effect and ±100 for the full control effect.
A short description of test [8]: qHTS assay to test for compound auto fluorescence at 460 nm (blue) in HepG2 cells (AID 720687). Note: % is set by controls: 0 for no effect and ±100 for the full control effect. In a few lines:
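Cells (2,000/well in MEM with 10% FBS) attached overnight at 37 C, then were exposed to compound or DMSO for 1 hr at 37 C, 5% CO2. Fluorescence read at Ex/Em 405/460 nm, expressed as triamterene-equivalent signal.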

Test [9] is described as follows: qHTS assay to identify small molecule antagonists of the glucocorticoid receptor (GR) signaling pathway - cell viability counter screen (AID 720693). Note: % is set by controls: 0 for no effect and ±100 for the full control effect; nearly all actives have a fitted effect of over 55% in size.
Test [10] is described as follows: qHTS assay for identifying genotoxic compounds that show differential cytotoxicity against isogenic chicken DT40 cell lines with known DNA damage response pathways - wild type cell line (AID 743012). Note: nearly all actives have a fitted effect of over 60% in size. Note: potency is the fitted concentration of half-maximal effect. In a few lines:
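CellTiter-Glo luminescence readout of viability in wild type DT40 cells after 40 h compound exposure at 37 C/5% CO2; 300 cells/well; reagent incubated 30 min at room temperature before reading.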

Test [11] is described as follows: qHTS assay for identifying genotoxic compounds that show differential cytotoxicity against isogenic chicken DT40 cell lines with known DNA damage response pathways - Rad54/Ku70 mutant cell line (AID 743015). Note: nearly all actives have a fitted effect of over 60% in size. Note: potency is the fitted concentration of half-maximal effect.
Test [12] can be described thus: qHTS assay to identify small molecule antagonists of the androgen receptor (AR) signaling pathway - cell viability counter screen (AID 743033; note: % is set by controls: 0 for no effect and ±100 for the full control effect; nearly all actives have a fitted effect of over 45% in size).
Test [13] in a line: qHTS assay to identify small molecule antagonists of the androgen receptor (AR) signaling pathway using the MDA cell line - cell viability counter screen (AID 743041; note: % is set by controls: 0 for no effect and ±100 for the full control effect; nearly all actives have a fitted effect of over 45% in size). In a few lines:
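In this qHTS counter assay, fluorescence intensity after CellTiter-Fluor addition indicated viability of MDA-kb2 AR-luc cells given compounds and R1881 for 16 h at 37C.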

Test [14] can be described thus: qHTS assay for identifying genotoxic compounds that show differential cytotoxicity against isogenic chicken DT40 cell lines with known DNA damage response pathways - Rev3 mutant cell line (AID 743014). Note: nearly all actives have a fitted effect of over 55% in size. Note: potency is the fitted concentration of half-maximal effect.
In test [15] the target is Glucocorticoid receptor (Homo sapiens) (UniProt P04150). The experiment in a line: qHTS assay to identify small molecule antagonists of the glucocorticoid receptor (GR) signaling pathway (AID 720692; active = well fitted inhibition curve with a large enough effect in the signal ratio in the repeat runs, not every such curve was filed as active; the % refers to the signal ratio; note: potency is the fitted concentration of half-maximal effect). In a few lines: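 Read-out: beta-lactamase FRET substrate fluorescence, 2 h at room temperature, in HeLa cells stably carrying a GRE-driven bla reporter. Compounds were co-incubated with 5 nM dexamethasone agonist (final) for 18 h at 37 C.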
Glucocorticoid receptor (Homo sapiens), sequence (P04150 whole entry, looked up): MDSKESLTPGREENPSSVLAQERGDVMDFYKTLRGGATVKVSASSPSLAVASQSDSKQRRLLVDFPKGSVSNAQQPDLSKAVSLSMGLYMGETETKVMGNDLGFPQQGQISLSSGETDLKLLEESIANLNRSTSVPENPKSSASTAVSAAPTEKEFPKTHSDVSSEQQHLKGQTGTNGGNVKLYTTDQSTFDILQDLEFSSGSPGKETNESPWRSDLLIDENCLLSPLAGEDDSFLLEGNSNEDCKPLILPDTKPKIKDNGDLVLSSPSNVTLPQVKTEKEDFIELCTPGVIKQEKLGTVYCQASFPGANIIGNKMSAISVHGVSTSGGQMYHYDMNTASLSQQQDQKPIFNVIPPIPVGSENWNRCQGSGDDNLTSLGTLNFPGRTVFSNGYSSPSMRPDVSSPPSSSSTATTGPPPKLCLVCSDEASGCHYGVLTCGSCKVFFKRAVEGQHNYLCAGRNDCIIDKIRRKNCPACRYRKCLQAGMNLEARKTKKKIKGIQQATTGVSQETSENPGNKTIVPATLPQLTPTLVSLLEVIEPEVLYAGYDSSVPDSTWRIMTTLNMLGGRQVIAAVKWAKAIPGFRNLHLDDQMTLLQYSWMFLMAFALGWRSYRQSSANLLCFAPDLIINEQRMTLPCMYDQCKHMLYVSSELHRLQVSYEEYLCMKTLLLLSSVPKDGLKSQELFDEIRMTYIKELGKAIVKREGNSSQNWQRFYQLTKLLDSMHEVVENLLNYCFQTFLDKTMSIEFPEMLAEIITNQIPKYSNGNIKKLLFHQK

In test [16] the target is Androgen receptor (Homo sapiens) (UniProt P10275). The experiment in a line: qHTS assay to identify small molecule agonists of the androgen receptor (AR) signaling pathway using the MDA cell line (AID 743040; note: % is set by controls: 0 for no effect and ±100 for the full control effect; nearly all actives have a fitted effect of over 20% in size). In a few lines:
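Cell-based luciferase reporter: MDA-kb2, MMTV promoter (AR + GR response elements). 16 h compound exposure at 37C; ONE-Glo, 30 min RT, luminescence.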

For test [17] the target is unchanged. The experiment in a line: qHTS assay to identify small molecule antagonists of the androgen receptor (AR) signaling pathway using the MDA cell line (AID 743042; note: % is set by controls: 0 for no effect and ±100 for the full control effect; nearly all actives have a fitted effect of over 55% in size). In a few lines:
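MDA-kb2 cells (human breast carcinoma, stably carrying an MMTV-luciferase reporter responsive to AR and GR) were plated at 3,000 cells/well and preincubated 5 hr at 37C, then given compound plus R1881 agonist for 16 h. ONE-Glo luminescence was read.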

For test [18] the target is unchanged. Kind of test: qHTS assay to identify small molecule antagonists of the androgen receptor (AR) signaling pathway (AID 743035; active = well fitted inhibition curve with a large enough effect in the signal ratio in the repeat runs, not every such curve was filed as active; the % refers to the signal ratio; note: % is set by controls: 0 for no effect and ±100 for the full control effect). In a few lines: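 AR-bla HEK293 reporter cells; 4 h settle at 37C/5% CO2; compound + R1881 agonist, 16 h at 37C; LiveBLAzer B/G FRET substrate 2 h RT; fluorescence intensity read. qHTS format.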

Values joined by “and” are separate entries in the source; they are usually repeats but may differ in a detail not shown here. Equal values may be shown once. Values without a mark were called inactive. Inconclusive results are not listed. Active and inactive are the calls of the source. Unless noted, calls come from the whole dose curve; as a rule, active = well fitted curve in the direction sought with a large enough effect in the repeat runs; inconclusive = weak or mixed curves; inactive = no such curve, though single readings can be large; an effect the other way counts as inactive or inconclusive.

Androgen receptor (Homo sapiens), sequence (P10275 whole entry, looked up): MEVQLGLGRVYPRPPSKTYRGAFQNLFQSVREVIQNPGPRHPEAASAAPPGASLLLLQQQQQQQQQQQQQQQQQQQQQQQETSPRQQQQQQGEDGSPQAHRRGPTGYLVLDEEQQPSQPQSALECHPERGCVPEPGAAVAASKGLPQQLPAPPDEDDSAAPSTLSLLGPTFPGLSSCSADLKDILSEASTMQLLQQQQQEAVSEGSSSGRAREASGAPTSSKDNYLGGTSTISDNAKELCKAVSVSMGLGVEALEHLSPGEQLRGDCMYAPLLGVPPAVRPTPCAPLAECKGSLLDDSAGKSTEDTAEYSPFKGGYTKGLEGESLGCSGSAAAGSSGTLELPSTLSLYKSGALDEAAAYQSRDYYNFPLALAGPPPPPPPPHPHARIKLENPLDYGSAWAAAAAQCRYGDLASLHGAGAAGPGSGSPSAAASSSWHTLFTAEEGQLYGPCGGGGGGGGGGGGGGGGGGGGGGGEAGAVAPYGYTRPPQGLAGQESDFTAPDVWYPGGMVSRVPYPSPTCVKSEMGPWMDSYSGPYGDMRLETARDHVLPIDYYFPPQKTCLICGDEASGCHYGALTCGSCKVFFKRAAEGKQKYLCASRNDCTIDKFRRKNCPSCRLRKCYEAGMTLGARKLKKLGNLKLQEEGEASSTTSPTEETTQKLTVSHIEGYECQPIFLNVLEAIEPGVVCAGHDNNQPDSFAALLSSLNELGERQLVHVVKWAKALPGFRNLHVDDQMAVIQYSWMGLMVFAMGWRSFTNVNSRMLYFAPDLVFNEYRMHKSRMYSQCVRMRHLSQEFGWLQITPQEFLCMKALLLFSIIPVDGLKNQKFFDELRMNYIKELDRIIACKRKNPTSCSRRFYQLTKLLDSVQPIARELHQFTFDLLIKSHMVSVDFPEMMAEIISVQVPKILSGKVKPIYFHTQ

With `CCCCCCCCCCCCCOC(=O)CCSCCC(=O)OCCCCCCCCCCCCC`, in [1], the fluorescence, % of fluorescein is -0.0169% [at 18.6 µM]. Also, the fluorescence, % of fluorescent control in test [2] was -0.0348% [at 18.6 µM]; in test [4], 0.0989% [at 18.6 µM]; in test [6], -0.0714% [at 18.6 µM]; in [8], -0.106% [at 18.6 µM]. Further, the activity change in [3] is 0.0335% [at 18.6 µM]. Further, the fluorescence, % of Rose Bengal in test [5] is -0.0106% [at 18.6 µM]. In addition, the fluorescence, % of fluorescein control in [7] is -0.0124% [at 18.6 µM]. In addition, the Potency entry in test [9], in [10], in test [11], in test [12] and in [13] was “inactive” each time.

`CC[C@H]1OC(=O)[C@H](C)[C@@H](O[C@H]2C[C@@](C)(OC)[C@@H](O)[C@H](C)O2)[C@H](C)[C@@H](O[C@@H]2O[C@H](C)C[C@H](N(C)C)[C@H]2O)[C@](C)(O)C[C@@H](C)CN(C)[C@H](C)[C@@H](O)[C@]1(C)O`: the molecule was called inactive in test [1], in [3], in test [4], in [5] and in test [7]. The Potency result in test [2], in test [6], in test [8], in test [9], in test [12] and in test [13] was “inactive” throughout. In addition, the Potency in test [10] was 3.76 µM (active) and 2.87 µM (active); in test [14], 2.11 µM (active) and 1.81 µM (active); in test [11], 3.76 µM (active) and 2.56 µM (active).

Regarding `O[C@@H](CNC[C@H](O)[C@H]1CCc2cc(F)ccc2O1)[C@@H]1CCc2cc(F)ccc2O1`, the outcome in test [1], in test [3], in test [4], in test [5] and in test [7] was inactive. For the same molecule, the Potency entry in test [2], in test [6] and in [8] was “inactive” throughout. Also, the values for the Potency in [15], in [10] and in test [14] were 23.9 µM (active), 6.68 µM (active) and 13.3 µM (active), respectively.

For `COC(C)(C)OC`, the result in [1], in test [3], in [4], in test [5] and in test [7] was inactive. Further, the Potency result in test [2], in test [6], in test [8], in [9], in [10] and in test [14] was “inactive” throughout. Further, the Potency entry in test [12] is “inactive”.

Turning to `CC1=CC[C@@H]2C[C@H]1C2(C)C`, in test [1], the fluorescence, % of fluorescein was -0.149% [at 18.6 µM]. The fluorescence, % of fluorescent control in test [2] was 0.0118% [at 18.6 µM]; in test [4], 0.0507% [at 18.6 µM]; in test [6], 0.0508% [at 18.6 µM]; in test [8], -0.0004% [at 18.6 µM]. For the same molecule, the activity change in test [3] is -0.0302% [at 18.6 µM]. Also, the fluorescence, % of Rose Bengal in test [5] was 0.0249% [at 18.6 µM]. In [7], the fluorescence, % of fluorescein control was 0.0311% [at 18.6 µM]. Further, the Potency result in test [9], in test [10], in test [12] and in [13] was “inactive” each time.

As for `NC(=O)c1ccccc1[N+](=O)[O-]`, the outcome in [1], in test [3], in [4], in test [5] and in test [7] was inactive. Further, the Potency result in test [2], in test [6], in [8], in test [9], in test [10] and in [14] was “inactive” each time. Further, the Potency entry in test [11] and in test [13] was “inactive” in each case.

For the molecule `CCN(CC)C(=O)/C(C#N)=C/c1cc(O)c(O)c([N+](=O)[O-])c1`, the molecule was classed as inactive in [1], in test [3], in test [4], in [5] and in test [7]. For the same molecule, the Potency result in test [2], in [6], in test [8], in test [9], in [10] and in [11] was “inactive” each time. Moreover, the Potency result in [12], in test [16], in [13] and in [17] was “inactive” throughout.

Turning to `CCCCCCCCCCCCCOS(=O)(=O)O`, the outcome in test [1], in [3], in test [4], in test [5] and in test [7] was inactive. Besides, the Potency entry in test [2], in test [6], in [8], in test [9], in test [10] and in test [18] was “inactive” each time. Further, the Potency result in test [16], in test [13] and in [17] was “inactive” throughout.

On to `CC1CCCO1` (stereo not drawn), for which the molecule was called inactive in [1], in test [3], in test [4], in test [5] and in [7]. In addition, the Potency entry in [2], in test [6], in test [8], in test [9], in test [10] and in test [14] was “inactive” each time. Moreover, the Potency entry in test [11], in test [12] and in test [13] was “inactive” in each case.
